Experimental data: the supplement of paper PMC7801607

Legend:
CHO = assay: % viability of CHO cells (MTT); higher = less toxic; conditions: 48 h
Outline: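 For 48 h, attached CHO cells (10^6 cells/well, 200 µL, seeded the night before) were kept in fresh medium carrying compound at 2 or 20 µM. A colorimetric tetrazolium (MTT) assay then gave survival as percent viability versus untreated cells.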

HepG2-A16-CD81 = assay: % inhibition of HepG2 viability (CellTiter-Glo); higher = more toxic; conditions: 5 µM
[1] = tested on: Plasmodium falciparum NF54 stage IV/V gametocytes; assay: % inhibition of gametocyte viability (PrestoBlue); higher = more inhibition; conditions: 48 h
Outline: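 Stage IV/V NF54 gametocytes at 2% gametocytaemia and 5% haematocrit (100 µL/well) were treated with compound at 1 or 5 µM and incubated for 48 h at 37 °C under stationary, hypoxic conditions. PrestoBlue (10 µL) was then added for 2 h, and fluorescence at 612 nm was read on 70 µL of transferred supernatant. Percent inhibition of gametocyte viability was normalised to vehicle and kill controls within one run.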

[2] = tested on: Plasmodium falciparum NF54 asexual blood stage; assay: % inhibition of asexual blood stage proliferation (pLDH); higher = more inhibition; conditions: 72 h
Outline: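 Plasmodium falciparum NF54 ring-stage cultures (1% haematocrit, 2% parasitaemia) were incubated with compound at 2 or 20 µM for 72 h at 37 °C under 4% CO2, 3% O2 and 93% N2. Survival was read at 620 nm with the parasite lactate dehydrogenase assay. Results were reported as percent inhibition of asexual proliferation relative to controls.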

[3] = tested on: Plasmodium falciparum NF54 stage IV/V gametocytes; assay: % inhibition of gametocyte viability (ATP bioluminescence); higher = more inhibition; conditions: 24 h
Outline: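 Stage IV/V NF54 gametocytes from density gradients (30,000 per well, 96-well plates) were incubated with compound at 1 or 5 µM for 24 h at 37 °C. A single run supplied percent inhibition of gametocyte viability, based on ATP measured with Promega BacTiter Glo and normalised to control wells.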

[4] = tested on: Plasmodium falciparum NF54 stage IV/V gametocytes; assay: % inhibition of gametocyte viability (luciferase reporter); higher = more inhibition; conditions: 48 h
Outline: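 Percent inhibition came from luminescence and was normalised to controls in a single run. Gametocytes (stage IV/V, NF54-Pfs16-GFP-Luc line, 2% gametocytaemia, 2% haematocrit) were treated with compound at 1 or 5 µM and incubated for 48 h at 37 °C without agitation under hypoxia. Readings used 30 µL lysate with 30 µL Promega luciferin substrate on a GloMax-Multi+ reader, integrating for 10 s.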

[5] = tested on: Plasmodium berghei ANKA liver stage in HepG2-A16-CD81; assay: % inhibition of liver stage parasite viability (luciferase); higher = more inhibition; conditions: 5 µM; 48 h
Method: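 Single-concentration screen of the MMV Pandemic Response Box. P. falciparum NF54 asexual blood stages: pLDH assay, 72 h at 37 °C, 2 and 20 µM, n=2. Stage IV/V gametocytes (NF54): luciferase reporter (NF54-Pfs16-GFP-Luc, 48 h), ATP bioluminescence (24 h) and PrestoBlue (48 h) at 1 and 5 µM, n=1. P. berghei liver stage (luciferase in HepG2-A16-CD81, 48 h post infection) at 5 µM, n=4. All normalised to DMSO and kill controls as % inhibition.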
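For % inhibition of HepG2 viability (CellTiter-Glo) in this document: HepG2-A16-CD81 hepatoma cells plated as in the liver-stage assay but without sporozoites, with DMSO wells as negative and 25 µM puromycin as positive control.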

| Compound | % viability of CHO cells (CHO; 2 µM) | % viability of CHO cells (CHO; 20 µM) | % inhibition of HepG2 viability (HepG2-A16-CD81) | % inhibition of gametocyte viability ([1]; 1 µM) | % inhibition of gametocyte viability ([1]; 5 µM) | % inhibition of asexual blood stage proliferation ([2]; 2 µM) | % inhibition of asexual blood stage proliferation ([2]; 20 µM) | % inhibition of gametocyte viability ([3]; 1 µM) | % inhibition of gametocyte viability ([3]; 5 µM) | % inhibition of gametocyte viability ([4]; 1 µM) | % inhibition of gametocyte viability ([4]; 5 µM) | % inhibition of liver stage parasite viability [5] |
| --- | --- | --- | --- | --- | --- | --- | --- | --- | --- | --- | --- | --- |
| C[C@H](NC(CC(=O)c1ccccc1C(F)(F)F)C(=O)O)c1ccccc1 (stereo not given in full) | 119% | 58.9% | 0.323% | 20.3% | 77.3% | 34.4% | 108% | 11.3% | 35.8% | < 0% | 56.4% | – |
| NC(=O)c1cnccn1 | 96% | 75.7% | -2.12% | 9.19% | 38.1% | 38.1% | 70.3% | < 0% | < 0% | < 0% | 14.8% | 14.3% |
| CCCCCc1ccc(C(=O)NCCn2cc(CCCCCc3cnc(N)[nH]3)nn2)cc1 | 125% | 153% | 2.88% | < 0% | 63.4% | 72.9% | 96.5% | < 0% | < 0% | < 0% | < 0% | 37.7% |
| COc1ccc(OCc2ccc(COc3c(Cl)cccc3Cl)cc2)c(Cl)c1 | 99.5% | 100% | -5.86% | < 0% | < 0% | 21.2% | 68.1% | 4.45% | < 0% | < 0% | < 0% | 33.2% |
| CCC[C@H](NC(=O)[C@@H]1[C@H]2CCC[C@H]2CN1C(=O)[C@@H](NC(=O)[C@@H](NC(=O)c1cnccn1)C1CCCCC1)C(C)(C)C)C(=O)C(=O)NC1CC1 | 94.8% | 100% | -4.56% | < 0% | 7.89% | 49.1% | 57% | 6.88% | 10.7% | 3.5% | < 0% | 6.72% |
| CCCCCCCc1[nH]c2ccccc2c(=O)c1O | 96.8% | 107% | 24.8% | < 0% | < 0% | 22.4% | 83.6% | < 0% | < 0% | < 0% | < 0% | 72.5% |
| CS(=O)(=O)c1ccc(Oc2ccc(Cl)cc2)cc1 | 98.9% | 121% | -1.85% | 21.5% | 13.8% | 28.1% | 69.1% | < 0% | < 0% | < 0% | < 0% | 9.76% |
| O=S(=O)(Nc1ccc(-n2cccc2)cc1)c1ccc(Cl)c(Cl)c1 | 95% | 90.4% | -0.822% | < 0% | < 0% | 6.75% | 24% | < 0% | < 0% | < 0% | < 0% | – |
| COc1ccc(SCC(=O)N2c3ccccc3Sc3ccccc32)cc1 | 91% | 110% | 7.46% | < 0% | < 0% | 0.401% | 35.5% | < 0% | < 0% | < 0% | < 0% | 31.1% |
| COc1ccc2cc3[n+](cc2c1OCCN(CCn1cncn1)Cc1ccc(F)cc1F)CCc1cc2c(cc1-3)OCO2 | 89.4% | 74.2% | 22.1% | < 0% | < 0% | 78.3% | 84.3% | < 0% | 30.9% | < 0% | 10.3% | – |
| OC1O[C@H](CSc2ccc(F)cc2)[C@@H](O)[C@H]1O (stereo not given in full) | 84.4% | -2.31% | -4.06% | < 0% | 18.7% | 91.2% | 90.9% | < 0% | < 0% | < 0% | 0.415% | 31.6% |
| O=C(c1ccccc1)N1CCN(c2ccccc2NC(=O)C(Cl)(Cl)Cl)CC1 | 113% | 74.3% | 3.18% | < 0% | 5.75% | 50.4% | 118% | < 0% | < 0% | < 0% | < 0% | 28.1% |
| O=c1cc(OCc2ccccc2)ccn1Cc1ccccc1 | 82.6% | 98.7% | -3.88% | 14.1% | 6.4% | 6.62% | 51.5% | < 0% | < 0% | < 0% | < 0% | 20.3% |
| N[C@@H]1CN(c2c(F)cc3c(=O)c(C(=O)O)cn([C@@H]4C[C@@H]4F)c3c2Cl)CC12CC2 | 94.4% | 69.3% | -1.55% | < 0% | 10.3% | 36.2% | 99.6% | < 0% | < 0% | 0.138% | < 0% | -19.2% |
| C[C@H](Cn1cnc2c(N)ncnc21)OCP(=O)(O)O | 89.8% | 99.9% | -1.34% | 10.5% | 17.7% | -36.5% | 46.2% | 5.56% | < 0% | 9.2% | < 0% | 9.32% |
| Cc1onc(-c2ccccc2)c1-c1ccc(S(N)(=O)=O)cc1 | 120% | 106% | -1.58% | 12.1% | 41.6% | 48.8% | 77.5% | 1.41% | < 0% | 0.106% | < 0% | 4.19% |
| CCC(C)NCC(O)Cn1c2ccc(Cl)cc2c2cc(Cl)ccc21 (stereo not given) | 112% | 1.87% | 1.41% | 33.3% | 87.6% | 68.7% | 81.8% | 6.9% | 68.2% | < 0% | 91% | -2.71% |
| O=C(NC(=O)N1CCCc2ccccc21)c1cccc(Cl)c1 | 99.8% | 116% | 1.03% | < 0% | < 0% | -12.6% | 10.3% | < 0% | < 0% | < 0% | < 0% | 11.4% |
| Oc1cccc(C(Nc2nccs2)c2ccc3cccnc3c2O)c1 (stereo not given) | 57.5% | 42.1% | 9.72% | 24.1% | 65.5% | 80% | 91.8% | < 0% | 59.3% | 7.2% | 57.3% | 20.6% |
